These results are taken from PubChem BioAssay (EPA / NIEHS).

The structures appear in SMILES notation. Some compounds were tested as several samples or in several runs, with calls that do not always agree. Activity calls are given as the source filed them. The calls were made as follows: active = hit-call score of the fitted dose curve at least 0.9, where 1 is the maximum; inactive = score below 0.9.

Read-out in this assay: Thrombomodulin, THBD (gene 7056)
Kind of assay: BSK_3C_Thrombomodulin: BioMAP Diversity Plus: 3C Assay for Thrombomodulin Biomarker Activity (AID 2283029). The note with it: primary human endothelial cells (HUVEC); actives raise or lower the signal. The procedure: BSK_3C is a cell-based, multiplexed-readout assay that uses umbilical vein endothelium, a human vascular primary cell, with measurements taken at 24 hours after chemical dosing in a 96-well plate.BSK_3C_Thrombomodulin is an assay component measured in the BSK_3C assay. It measures Thrombomodulin antibody related to regulation of gene expression using ELISA technology.Data from the assay component BSK_3C_Thrombomodulin was analyzed into 1 assay endpoint. This assay endpoint, BSK_3C_Thrombomodulin, was analyzed with bidirectional fitting relative to DMSO as the negative control and baseline of activity. Using a type of binding reporter, gain or loss-of-signal activity can be used to understand changes in the signaling as they relate to the gene THBD. Furthermore, this assay endpoint can be referred to as a primary readout, because this assay has produced multiple assay endpoints where this one serves a signaling function. To generalize the intended target to other relatable targets, this assay endpoint is annotated to the gpcr intended target family, where the subfamily is rhodopsin-like receptor.
The levels of cell surface (or secreted, indicated by the prefix "s") biomarker endpoints were measured by ELISA. Overt cytotoxicity to cells in confluent adherent cultures (all systems other than the BT system) was assessed by measuring total protein levels using sulforhodamine B (SRB) staining in parallel cultures at the time of biomarker measurements, indicated as SRB endpoints. For proliferation assays for adherent cell types, individual cell types are cultured at sub-confluence and relative cell numbers quantified by SRB staining at time points optimized for each system (48 h: 3C and CASM3C systems; 72 h: BT and HDF3CGF systems; 96 h: SAg system). SRB was performed by staining cells with 0.1% SRB after fixation with 10% TCA and reading wells at 560 nm.Viability and proliferation of PBMC (T cells) was quantified by Alamar Blue reduction for the SAg and BT systems. For PBMC viability (referred to as PBMC Cytotoxicity within the assay endpoint names), cells were plated (75,000/well in a 96-well plate) and then chemical samples added for 1 h before addition of activators, SEB and TSST-1 (20 ng/mL final concentration each). Cells were incubated for 90 h. Then, Alamar Blue (20 uL/well) (Invitrogen, Cat DAL1100) was added for 6 h, and the plates were read with a fluorescence microplate reader at 546/580 nm (excitation/emission). For PBMC proliferation, cells were plated and activated as above but incubated for only 16 h prior to addition of Alamar Blue. Plates were read after 6 h.
Regarding `COC(=O)Cc1ccccc1`, the outcome was inactive.

As to `Oc1ccc(-c2ccccc2)cc1`, the outcome was inactive.

Consider `COc1cc(-c2ccc(N)c(OC)c2)ccc1N`, for which the outcome was inactive.

Regarding `Cc1ccccc1N`, the outcome was inactive.

As to `COC(=O)c1sccc1S(=O)(=O)NC(=O)Nc1nc(C)nc(OC)n1`, the outcome was inactive.

For the molecule `ClC1=C(Cl)[C@]2(Cl)[C@H]3[C@H]([C@H]4C=C[C@H]3C4)[C@@]1(Cl)C2(Cl)Cl`, the outcome was inactive.

In the case of `CCC(C)(C)c1ccc(O)c(C(C)(C)CC)c1`, the AC50 is 34.5 µM (active).

As to `CC(=O)C(Cl)C(=O)N(C)C` (stereo not given), the result was inactive.

In the case of `CCOP(=S)(OCC)SCCS(=O)(=O)CC`, the result was inactive.

In the case of `BrCCBr`, the outcome was inactive.

`CCCCC(CC)CO[N+](=O)[O-]` (stereo not given): the result was inactive.

On to `Nc1ncc([N+](=O)[O-])s1`, for which the outcome was inactive.

In the case of `CCOP(=S)(OCC)Oc1ccc(S(C)=O)cc1` (stereo not given), the outcome was inactive.

As for `O=[N+]([O-])c1ccc(O)c([N+](=O)[O-])c1`, the result was inactive.

For the molecule `Cn1sc(Cl)cc1=O`, the result was inactive.

As to `Nc1ccc(-c2ccc(N)c(Cl)c2)cc1Cl`, the result was inactive.

For `C[C@]12CCC(=O)C[C@@H]1CC[C@@H]1[C@@H]2CC[C@]2(C)[C@@H](O)CC[C@@H]12`, the result was inactive.

`Oc1cccc2cccnc12`: the outcome was inactive.

In the case of `O=C(O)C(Cl)(Cl)Cl`, the outcome was inactive.

As for `COP(=S)(OC)Oc1ccc(S(=O)(=O)N(C)C)cc1`, the outcome was inactive.

For the molecule `CC(C)CCCCCCOC(=O)c1ccccc1C(=O)OCCCCCCC(C)C`, the result was inactive.

`O=C(O)C(F)(F)C(F)(F)C(F)(F)C(F)(F)C(F)(F)C(F)(F)C(F)(F)C(F)(F)C(F)(F)C(F)(F)F`: the result was inactive and the AC50 is 5.29 µM (active).

For the molecule `CCOP(=S)(OCC)SCSP(=S)(OCC)OCC`, the result was inactive.

Take `CCOC(=O)/C=C(C)/C=C/C[C@@H](C)CCCC(C)C`: the AC50 is 5.42 µM (active).

With `CC(=O)OC(c1ccccc1)C(Cl)(Cl)Cl` (stereo not given), the outcome was inactive.

As to `CC(C)(C)c1cc(O)ccc1O`, the AC50 is 33.5 µM (active).

With `O=Cc1cccc(Oc2ccccc2)c1`, the result was inactive.

Consider `O=C1C2(Cl)C3(Cl)C4(Cl)C(Cl)(Cl)C5(Cl)C3(Cl)C1(Cl)C5(Cl)C24Cl` (stereo not given), for which the outcome was inactive.

Consider `C=C(C)C(=O)[O][Sn]([CH2]CCC)([CH2]CCC)[CH2]CCC`, for which the AC50 was 1.16 µM (active).

With `CC1(C)Cc2cccc(O)c2O1`, the result was inactive.

As for `CC(C)(C)CC(C)(C)c1ccc(O)cc1`, the outcome was inactive.

Take `O=C(OC1CCCCC1)c1ccccc1C(=O)OC1CCCCC1`: the outcome was inactive.

For `COC[C@H](C)N(C(=O)CCl)c1c(C)csc1C`, the result was inactive.

Consider `Oc1c(I)cc(I)cc1I`, for which the result was inactive.

`O=C(O)C(F)(F)C(F)(F)C(F)(F)C(F)(F)C(F)(F)C(F)(F)F`: the outcome was inactive.

In the case of `NC(=O)O`, the result was inactive.

Turning to `CCCCCCCCC(=O)NCc1ccc(O)c(OC)c1`, the outcome was inactive.

Turning to `CCN1CCC2(CC1)COc1cc3c(cc12)N(C(=O)c1ccc(-c2ccc(-c4nnc(C)o4)cc2C)cc1)CC3`, the outcome was inactive.

In the case of `COP(=S)(OC)Oc1c(Cl)cc(C)cc1Cl`, the outcome was inactive.

In general, AC50 refers to the concentration giving half of the maximal activity seen.
